# Assay results published in paper PMC5540273 (PLoS ONE, 2017).
# Legend:
# Details in all cases: concentration: 1 μM, replicates: in singlicate; n = 1
# [1] = system: T1, DCAMKL2
# T1 construct: gene DCLK2
# [2] = system: T2, DCAMKL3
# T2 construct: gene DCLK3
# [3] = system: DDR1
# [4] = system: DDR2
# [5] = system: T3, DLK
# T3 construct: gene MAP3K12
# [6] = system: T4, DMPK2
# T4 construct: gene CDC42BPG
# [7] = system: DMPK
# [8] = system: T5, DRAK1
# T5 construct: gene STK17A
# [9] = system: T6, DRAK2
# T6 construct: gene STK17B
# [10] = system: DYRK1A
# [11] = system: DYRK1B
# [12] = system: DYRK2
# [13] = system: EGFR
# [14] = system: EIF2AK1
# [15] = system: EPHA1
# [16] = system: EPHA2
# [17] = system: EPHA3
# [18] = system: EPHA4
# [19] = system: EPHA5
# [20] = system: EPHA6
# 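Note: KINOMEscan kinase panel screen.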
smiles,measurement,setting,value
COc1cc(Nc2ncc3c(C)nc(-c4cc5ccccc5[nH]4)n3n2)cc(OC)c1OC [GW869516],%Inh,[1],0%
same,%Inh,[2],0%
same,%Inh,[3],52%
same,%Inh,[4],52%
same,%Inh,[5],22%
same,%Inh,[6],0%
same,%Inh,[7],0%
same,%Inh,[8],30%
same,%Inh,[9],10%
same,%Inh,[10],85%
same,%Inh,[11],81%
same,%Inh,[12],0%
same,%Inh,[13],0%
same,%Inh,[14],0%
same,%Inh,[15],41%
same,%Inh,[16],49%
same,%Inh,[17],7%
same,%Inh,[18],46%
same,%Inh,[19],16%
same,%Inh,[20],0%
c1ccc(-c2cnc3nccnn23)cc1 [AH20685],%Inh,[1],27%
same,%Inh,[2],0%
same,%Inh,[3],0%
same,%Inh,[4],24%
same,%Inh,[5],20%
same,%Inh,[6],0%
same,%Inh,[7],0%
same,%Inh,[8],0%
same,%Inh,[9],0%
same,%Inh,[10],42%
same,%Inh,[11],5%
same,%Inh,[12],3%
same,%Inh,[13],14%
same,%Inh,[14],0%
same,%Inh,[15],0%
same,%Inh,[16],11%
same,%Inh,[17],0%
same,%Inh,[18],0%
same,%Inh,[19],0%
same,%Inh,[20],0%
Nc1ncc(-c2ccc3nccc(-c4ccncc4)c3c2)cc1S(=O)(=O)N1CCOCC1 [GSK1627798],%Inh,[1],22%
same,%Inh,[2],0%
same,%Inh,[3],0%
same,%Inh,[4],0%
same,%Inh,[5],32%
same,%Inh,[6],0%
same,%Inh,[7],0%
same,%Inh,[8],0%
same,%Inh,[9],0%
same,%Inh,[10],28%
same,%Inh,[11],0%
same,%Inh,[12],21%
same,%Inh,[13],18%
same,%Inh,[14],0%
same,%Inh,[15],4%
same,%Inh,[16],4%
same,%Inh,[17],0%
same,%Inh,[18],0%
same,%Inh,[19],0%
same,%Inh,[20],5%
C[C@@H]1CC[C@@H](C(=O)Nc2ccccc2)CN1c1cc(-c2ccc3c(N)n[nH]c3c2)nc(N)n1 [GSK2286062],%Inh,[1],17%
same,%Inh,[2],0%
same,%Inh,[3],1%
same,%Inh,[4],22%
same,%Inh,[5],17%
same,%Inh,[6],0%
same,%Inh,[7],0%
same,%Inh,[8],18%
same,%Inh,[9],0%
same,%Inh,[10],3%
same,%Inh,[11],0%
same,%Inh,[12],3%
same,%Inh,[13],43%
same,%Inh,[14],0%
same,%Inh,[15],1%
same,%Inh,[16],17%
same,%Inh,[17],2%
same,%Inh,[18],0%
same,%Inh,[19],0%
same,%Inh,[20],0%
Cn1cc(-c2[nH]c3cc(NC(=O)[C@H](N)C4CCCCC4)cc4c3c2C=NNC4=O)cn1,%Inh,[1],24%
same,%Inh,[2],99.4%
same,%Inh,[3],0%
same,%Inh,[4],39%
same,%Inh,[5],94.8%
same,%Inh,[6],0%
same,%Inh,[7],82%
same,%Inh,[8],99.6%
same,%Inh,[9],99.9%
same,%Inh,[10],79%
same,%Inh,[11],0%
same,%Inh,[12],92.3%
same,%Inh,[13],81%
same,%Inh,[14],0%
same,%Inh,[15],25%
same,%Inh,[16],1%
same,%Inh,[17],56%
same,%Inh,[18],11%
same,%Inh,[19],12%
same,%Inh,[20],14%
FC(F)(F)c1ccc(/C=C/c2cncnc2Nc2ccc3[nH]c(Cc4ccccc4)nc3c2)cc1 [GW709199],%Inh,[1],7%
same,%Inh,[2],21%
same,%Inh,[3],0%
same,%Inh,[4],36%
same,%Inh,[5],0%
same,%Inh,[6],0%
same,%Inh,[7],0%
same,%Inh,[8],0%
same,%Inh,[9],7%
same,%Inh,[10],0%
same,%Inh,[11],31%
same,%Inh,[12],0%
same,%Inh,[13],46%
same,%Inh,[14],0%
same,%Inh,[15],10%
same,%Inh,[16],12%
same,%Inh,[17],0%
same,%Inh,[18],0%
same,%Inh,[19],0%
same,%Inh,[20],0%
Cc1cccc(NC(=O)Nc2ccc(Oc3ncnc4ccn(C)c34)cc2)c1,%Inh,[1],0%
same,%Inh,[2],0%
same,%Inh,[3],99.3%
same,%Inh,[4],98.7%
same,%Inh,[5],0%
same,%Inh,[6],0%
same,%Inh,[7],0%
same,%Inh,[8],0%
same,%Inh,[9],0%
same,%Inh,[10],0%
same,%Inh,[11],9%
same,%Inh,[12],0%
same,%Inh,[13],1%
same,%Inh,[14],0%
same,%Inh,[15],0%
same,%Inh,[16],0%
same,%Inh,[17],17%
same,%Inh,[18],0%
same,%Inh,[19],9%
same,%Inh,[20],28%
CNC(=O)c1ccccc1Nc1nc(Nc2ccc(N3CCOCC3)cc2)ncc1Cl.Cl [GSK1576028],%Inh,[1],31%
same,%Inh,[2],81%
same,%Inh,[3],95.1%
same,%Inh,[4],73%
same,%Inh,[5],95%
same,%Inh,[6],25%
same,%Inh,[7],81%
same,%Inh,[8],95.1%
same,%Inh,[9],60%
same,%Inh,[10],94.4%
same,%Inh,[11],100%
same,%Inh,[12],99.1%
same,%Inh,[13],98.8%
same,%Inh,[14],0%
same,%Inh,[15],90.8%
same,%Inh,[16],53%
same,%Inh,[17],76%
same,%Inh,[18],29%
same,%Inh,[19],0%
same,%Inh,[20],65%
CN1CCN(Cc2cccc(-c3ccc4c(Nc5ccc(Oc6ccccc6)cc5)ccnc4c3)c2)CC1 [GW578342],%Inh,[1],1%
same,%Inh,[2],59%
same,%Inh,[3],9%
same,%Inh,[4],33%
same,%Inh,[5],41%
same,%Inh,[6],0%
same,%Inh,[7],0%
same,%Inh,[8],10%
same,%Inh,[9],0%
same,%Inh,[10],1%
same,%Inh,[11],13%
same,%Inh,[12],0%
same,%Inh,[13],87%
same,%Inh,[14],0%
same,%Inh,[15],0%
same,%Inh,[16],4%
same,%Inh,[17],3%
same,%Inh,[18],0%
same,%Inh,[19],0%
same,%Inh,[20],7%
Cc1ccc(C(=O)N2CC[C@@H](O)C2)cc1-n1c(C)cc(OCc2ccc(F)cc2F)c(Br)c1=O,%Inh,[1],0%
same,%Inh,[2],0%
same,%Inh,[3],99%
same,%Inh,[4],94.6%
same,%Inh,[5],0%
same,%Inh,[6],0%
same,%Inh,[7],0%
same,%Inh,[8],0%
same,%Inh,[9],0%
same,%Inh,[10],0%
same,%Inh,[11],0%
same,%Inh,[12],0%
same,%Inh,[13],0%
same,%Inh,[14],0%
same,%Inh,[15],78%
same,%Inh,[16],76%
same,%Inh,[17],42%
same,%Inh,[18],0%
same,%Inh,[19],0%
same,%Inh,[20],0%
